GIRK2 act – activators of NPY4-receptor-primed GIRK2 channels, summary, cell-based, HEK293, thallium flux. G protein-activated inward rectifier potassium channel 2 (Homo sapiens), P48051. HEK293 GIRK2/NPY4 cells, thallium flux fluorescence. activation (% efficacy), % for hits at 75 µM. 34,000 tested, under 10 active. AID 1259324, 2017;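 active = primary screen hit, no activity in plain HEK293 cells, and in GIRK2-only cells above 5% efficacy rising with concentration; inactive = the rest, including fluorescent compounds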;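 also: efficacy is normalized control-subtracted fluorescence 15 s after thallium addition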
Target sequence (P48051 whole entry, looked up): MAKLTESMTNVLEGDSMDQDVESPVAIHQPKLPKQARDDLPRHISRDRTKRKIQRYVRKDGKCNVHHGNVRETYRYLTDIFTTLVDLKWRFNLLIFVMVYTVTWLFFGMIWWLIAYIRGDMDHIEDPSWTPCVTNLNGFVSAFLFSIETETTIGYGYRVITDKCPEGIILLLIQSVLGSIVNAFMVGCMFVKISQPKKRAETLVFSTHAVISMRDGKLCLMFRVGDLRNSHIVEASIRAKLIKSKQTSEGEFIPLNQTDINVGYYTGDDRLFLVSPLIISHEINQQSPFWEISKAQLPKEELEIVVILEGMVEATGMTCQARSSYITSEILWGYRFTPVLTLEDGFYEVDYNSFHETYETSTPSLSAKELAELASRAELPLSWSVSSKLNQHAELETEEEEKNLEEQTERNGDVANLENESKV
GluA2 TARP mod – modulators of GluA2-stargazin AMPA receptor complexes, primary screen, cell-based, membrane potential dye | HEK293 GluA2+stargazin, membrane potential dye (FDSS), glutamate EC50; hits were called plate by plate, in both directions | AID 1259245, 2017 | calls only at 30 µM | hit rate 3.5% among 40,000 | Voltage-dependent calcium channel gamma-2 subunit (Mus musculus) + Glutamate receptor 2 …;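 active = any of four per-well response measures lying three or more SD from its plate-wide compound average, in either direction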
Active calls of the source: *. Only a selection was taken, and hits are over-represented in it overall.

How did O=C(NCC1CCN(Cc2ccco2)CC1)c1cccc(C(F)(F)F)c1 do in these assays?
GIRK2 act: inactive

How did Cc1cc(NC(=O)CSc2nnc(N3CCN(C(=O)COc4ccccc4F)CC3)s2)no1 do in these assays?
GIRK2 act: inactive; GluA2 TARP mod: inactive

What do the screens show for `Cc1nn2c(N3CCN(c4ccccn4)CC3)cc(C(C)C)nc2c1-c1ccccc1`?
GIRK2 act: inactive; GluA2 TARP mod: inactive

Results for COc1coc(C(=O)Nc2nc3ccc(Cl)cc3s2)cc1=O ?
GIRK2 act: inactive; GluA2 TARP mod: active

How did COC(=O)c1scc(-c2ccccc2)c1S(=O)(=O)Nc1cc(Cl)ccc1OC do in these assays?
GluA2 TARP mod: inactive

Results for N#C/C(=C\c1ccccc1)c1nc2ccccc2s1 ?
GluA2 TARP mod: inactive

What do the screens show for `Cn1nccc1C(=O)Nc1nnc(-c2cc(Cl)ccc2Cl)o1`?
GIRK2 act: inactive

What do the screens show for `COCC(C)(O)CNC(=O)c1ccccc1SC` (stereo not drawn)?
GIRK2 act: inactive; GluA2 TARP mod: inactive

Results for CCOC(=O)Cn1c(-c2ccccc2)cn2c3c(=O)n(C)c(=O)n(C)c3nc12 ?
GluA2 TARP mod: inactive

How did COc1ccccc1N1CCN(C(=O)CCc2nnc3n(CCc4ccccc4)c(=O)c4ccccc4n23)CC1 do in these assays?
GluA2 TARP mod: inactive

What do the screens show for `CCc1ccc(S(=O)(=O)NCC2CCN(C3CCCC3)CC2)cc1`?
GluA2 TARP mod: inactive

What do the screens show for `CC(C)(C)NC(=O)N1CCN(c2cc(N3CCOCC3)ncn2)CC1`?
GIRK2 act: inactive; GluA2 TARP mod: active

How did Cc1cccc(N2C(=O)CC(c3cn(C)c4ccccc34)C2=O)c1 (stereo not drawn) do in these assays?
GluA2 TARP mod: inactive

How did O=C(Cc1ccc(F)cc1)NCC#CCN1CCc2ccccc2C1 do in these assays?
GIRK2 act: inactive; GluA2 TARP mod: inactive

How did O=C(C1CCCCC1)N1CCN(C2c3ccccc3-c3ccccc32)CC1 do in these assays?
GluA2 TARP mod: inactive

Results for COc1ccc(C(=O)Nc2nnc(-c3cc4cccc(OC)c4o3)o2)cc1OC ?
GluA2 TARP mod: active

How did Cc1ccc(Cn2cc(C(=O)Nc3c(C)cccc3C)ccc2=O)cc1 do in these assays?
GIRK2 act: inactive; GluA2 TARP mod: inactive

Results for CC(=O)NCCc1nc2ccccc2n1Cc1c(C)cc(C)cc1C ?
GIRK2 act: inactive; GluA2 TARP mod: inactive

What do the screens show for `COc1ccc(S(=O)(=O)N2CCN(c3ccc(Nc4ccccn4)nn3)CC2)cc1`?
GIRK2 act: inactive; GluA2 TARP mod: inactive

What do the screens show for `O=C(c1nc2ccccc2s1)N1CCC(COCc2ccccc2)CC1`?
GIRK2 act: inactive; GluA2 TARP mod: inactive

What do the screens show for `CCCc1c(C(=O)NCc2ccccc2OC)nnn1-c1ccccc1`?
GIRK2 act: inactive; GluA2 TARP mod: inactive

What do the screens show for `COc1cccc2sc(=NC(=O)c3cc(C)no3)n(C)c12`?
GIRK2 act: inactive; GluA2 TARP mod: active

What do the screens show for `COc1cc(OC)cc(C(=O)Nc2nnc(-c3ccc(OC)c(OC)c3)o2)c1`?
GIRK2 act: inactive; GluA2 TARP mod: active

Results for Cn1nc(-c2cccc(NC(=O)Nc3ccccc3)c2)ccc1=O ?
GIRK2 act: inactive; GluA2 TARP mod: inactive

What do the screens show for `O=S(=O)(NCCC(O)c1cccs1)c1ccc(OC(F)(F)F)cc1` (stereo not drawn)?
GIRK2 act: inactive; GluA2 TARP mod: active

Results for CCN1C(=O)c2cccc3c(NC(=O)CSCc4ccccc4)ccc1c23 ?
GIRK2 act: inactive; GluA2 TARP mod: inactive

What do the screens show for `CCOC(=O)N1CCN(CC(O)COc2ccc3c(c2)OCO3)CC1` (stereo not drawn)?
GIRK2 act: inactive; GluA2 TARP mod: inactive

Results for O=C(NCC1(c2ccccc2)CCOCC1)C(=O)Nc1ccc(F)c(Cl)c1 ?
GIRK2 act: inactive; GluA2 TARP mod: inactive

Results for COc1ccc(C(=O)Oc2c(S(=O)(=O)c3ccc(C)cc3)c(C)nn2C(C)(C)C)cc1OC ?
GluA2 TARP mod: active

Results for CCOC(=O)N(C)Cc1nc2ccccc2n1Cc1c(F)cccc1Cl ?
GluA2 TARP mod: active

What do the screens show for `O=C(CS(=O)(=O)Cc1ccccc1)N1CCN(c2nc3c(Cl)cccc3s2)CC1`?
GIRK2 act: inactive; GluA2 TARP mod: active

How did COc1cc(C2NC(=O)NC(O)(C(F)(F)F)C2C(C)=O)ccc1OCc1ccccc1 (stereo not drawn) do in these assays?
GluA2 TARP mod: active

How did COc1cccc2sc(N(CCN(C)C)C(=O)c3cc(C)nn3C)nc12 do in these assays?
GIRK2 act: inactive; GluA2 TARP mod: active

Results for CCOc1ccc(-c2ccc(=O)n(CC(=O)Nc3cccc(C)c3)n2)cc1 ?
GIRK2 act: inactive; GluA2 TARP mod: inactive

What do the screens show for `COc1ccc2nc(N(CCN3CCOCC3)C(=O)c3nc4ccccc4s3)sc2c1`?
GIRK2 act: inactive; GluA2 TARP mod: inactive

How did COc1ccc([N+](=O)[O-])cc1NC(=O)c1ccccc1NS(=O)(=O)c1ccccc1 do in these assays?
GIRK2 act: inactive; GluA2 TARP mod: inactive

What do the screens show for `COc1ccc(N2CCN(CCn3c(C)c(C)n4c5c(=O)[nH]c(=O)n(C)c5nc34)CC2)cc1`?
GluA2 TARP mod: inactive

How did COc1ccc(-c2ccc(=O)n(CCCC(=O)N3CCc4ccccc43)n2)cc1OC do in these assays?
GIRK2 act: inactive; GluA2 TARP mod: inactive

What do the screens show for `O=S(=O)(c1ccc(Oc2ccccc2Cl)cc1)N1CCCCC1`?
GluA2 TARP mod: inactive

What do the screens show for `Cc1ccc(Nc2cc(N3CCN(C(=O)c4ncccn4)CC3)nc(C)n2)cc1`?
GIRK2 act: inactive; GluA2 TARP mod: active

Results for CN(C)S(=O)(=O)c1ccc(C(=O)Nc2nnc(-c3ccc(Br)s3)o2)cc1 ?
GIRK2 act: inactive; GluA2 TARP mod: inactive

What do the screens show for `O=C(Nc1ccccc1C(F)(F)F)c1ccc(=O)n(Cc2ccccc2F)c1`?
GIRK2 act: inactive; GluA2 TARP mod: active

How did CCOc1ccccc1-c1nc(COC(=O)c2nnn(-c3cccc(SC)c3)c2C)c(C)o1 do in these assays?
GIRK2 act: inactive; GluA2 TARP mod: inactive

What do the screens show for `O=C1CC2(CCN(C(=O)c3ccc(-c4ccccc4)cc3)CC2)Oc2ccccc21`?
GluA2 TARP mod: inactive

How did CCOC(=O)CCC(=O)Nc1ccc(C)c(N2CCCCC2=O)c1 do in these assays?
GIRK2 act: inactive; GluA2 TARP mod: inactive

How did O=C(Cc1c[nH]c2ccccc12)N1CCN(c2ccc(N3CCCC3)nn2)CC1 do in these assays?
GIRK2 act: inactive; GluA2 TARP mod: active

How did COCC(=O)N1CCCc2ccc(NC(=O)C3(c4ccc(Cl)cc4)CCCC3)cc21 do in these assays?
GIRK2 act: inactive; GluA2 TARP mod: inactive

Results for Cc1cc(-c2nnc(NC(=O)c3cccc(C(F)(F)F)c3)o2)nn1C ?
GIRK2 act: inactive; GluA2 TARP mod: inactive

What do the screens show for `Cc1ccccc1Oc1ccc(S(=O)(=O)N2CCN(C)CC2)cc1`?
GluA2 TARP mod: inactive

How did Cc1cccc(NC(=O)c2ccc(=O)[nH]n2)c1 do in these assays?
GIRK2 act: inactive; GluA2 TARP mod: inactive

Results for Cc1ccccc1-c1ccc(N2CCN(C(=O)Cc3cccs3)CC2)nn1 ?
GIRK2 act: inactive; GluA2 TARP mod: inactive
